Compound activity deposited in PubChem BioAssay by The Scripps Research Institute Molecular Screening Center.
Sampled rows, rich in hits. Any-hit rate of the full collection: about 4.1%.
hcDAF12 agonist: H. contortus DAF-12 activation, primary screen. HEK293 hcDAF-12 lit1-tk-luc reporter, luminescence; 0% DMSO, 100% Δ7-dafachronic acid. activation, % at 6.8 µM. hit rate 1.4% among 370,000;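 active means activation above the mean of all tested compounds plus 3 SD, cut at about 5.5% in these data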;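 further: 100% = response to 3 µM Δ7-dafachronic acid high control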
DAX1 inh-1: DAX1 (NR0B1) inhibition, primary screen; HEK293T StAR-luciferase reporter, SF-1/DAX-1 repression relief; inhibition, % at 6.8 µM; hit rate 1.1% among 370,000; AID 652010;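 active means inhibition above the mean over all tested compounds plus 3 SD, cut at about 3.6% in these data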;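 further: 0% = DAX-1 cells with DMSO and 100% = cells lacking DAX-1 with DMSO; higher inhibition means more luminescence from relief of DAX-1 repression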
DAX1 inh-2: NR0B1 (DAX1) inhibition; P51843; HEK293 Gal4-DAX1 luciferase reporter, luminescence; inhibition, % at 6.75 µM; hit rate 0.99% among 340,000;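 active means inhibition above the mean over all tested compounds plus 3 SD, cut at about 4.2% in these data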;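 further: 0% = DAX1-transfected cells with DMSO and 100% = empty-vector control cells with DMSO; inhibition shows as a rise in luminescence from relieved DAX1 repression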
ssDAF12 agonist: activates DAF-12 receptor from parasite S. stercoralis; HEK293 ssDAF-12/GRIP1 lit1-tk-luc reporter, luminescence; % of 3 µM dafachronic acid response; activation, % at 6.8 µM; hit rate 1% among 370,000; AID 652126;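 active means activation above the mean over all tested compounds plus 3 SD, cut at about 0.9% in these data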;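 further: 0% = DMSO-only wells and 100% = 3 µM delta7-dafachronic acid wells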
hgDAF-12 ag: hgDAF-12 agonism, primary luciferase screen | activation, % at 6.8 µM | hit rate 1.8% among 370,000 | HEK293 GAL4-hgDAF12 UAS-luciferase reporter, agonist luminescence; normalized to butyrate control;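 active means activation above a cutoff set at the mean of all screened compounds plus 3 SD, cut at about 10% in these data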;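 further: 0% = DMSO wells and 100% = sodium butyrate wells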
DAX1 conf: confirmation of human DAX1 (NR0B1) inhibitors. AID 652134. hit rate 87% among 2,400. shares compounds with DAX1 inh-1. HEK293T StAR-promoter luciferase reporter, SF-1/DAX-1 repression. inhibition, % at 6.8 µM;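 active means inhibition above the average of every tested compound plus 3 SD, cut at about 3.8% in these data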;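 further: 0% = DAX-1 cells with DMSO and 100% = no DAX-1 control cells with DMSO; active compounds raise luminescence by relieving repression of the StAR reporter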
Target sequence (P51843 whole entry, looked up): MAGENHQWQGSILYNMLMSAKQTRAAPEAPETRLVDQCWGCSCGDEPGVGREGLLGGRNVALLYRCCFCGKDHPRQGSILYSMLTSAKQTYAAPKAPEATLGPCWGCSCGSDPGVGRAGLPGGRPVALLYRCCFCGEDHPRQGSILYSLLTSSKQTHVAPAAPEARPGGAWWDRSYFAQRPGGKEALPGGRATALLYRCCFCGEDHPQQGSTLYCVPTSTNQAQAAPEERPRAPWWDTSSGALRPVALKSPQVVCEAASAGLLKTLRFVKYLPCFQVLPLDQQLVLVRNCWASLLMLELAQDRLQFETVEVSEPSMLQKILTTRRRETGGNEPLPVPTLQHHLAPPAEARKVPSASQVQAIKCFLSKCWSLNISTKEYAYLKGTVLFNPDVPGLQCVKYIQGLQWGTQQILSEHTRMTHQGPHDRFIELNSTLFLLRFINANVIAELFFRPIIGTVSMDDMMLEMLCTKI
SF1 AF2mut Luc: counter-screen for DAX1 inhibitors: nonselective inhibitors with SF-1 AF2 mutant; inhibition, % at 6.8 µM; hit rate 78% among 2,400; HEK293 StAR-luciferase, luminescence; shares compounds with DAX1 inh-1;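 active means inhibition above the mean of all tested compounds plus 3 SD, cut at about 3% in these data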;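 further: 0% = DAX-1 transfected cells with DMSO and 100% = cells without DAX-1 with DMSO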
LXR ag: counter-screen for hcDAF-12 agonists: agonists of human LXR-beta; shares compounds with hcDAF12 agonist; HEK293 Gal4-LXR tk-luc reporter, luminescence, 24 h; normalized: DMSO 0%, positive control 100%; activation, % at 6.8 µM; 3,400 tested, under 10 active; AID 743027;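 active means mean percent activation of the reporter above a cutoff set as the average over tested compounds plus their standard deviation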
hcDAF12 ag: hcDAF-12 agonism, confirmation assay; shares compounds with hcDAF12 agonist; HEK293 hcDAF-12 lit1-tk-luc reporter, luminescence; % of Δ7-dafachronic acid response; activation, % at 6.8 µM; hit rate 61% among 3,400; AID 743032;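 active means mean activation across triplicate tests above the threshold derived from the earlier primary screen, cut at about 5.5% in these data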;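 further: 0% = DMSO only wells and 100% = 3 µM Δ7-dafachronic acid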
Numbers without * were called inactive; . = not tested or not shown.

SMILES	hcDAF12 agonist	DAX1 inh-1	DAX1 inh-2	ssDAF12 agonist	hgDAF-12 ag	DAX1 conf	SF1 AF2mut Luc	others
Cc1ccc(N=C/C(C(=O)C(F)(F)F)=C(\O)c2ccco2)cc1Cl	18*	5.2*	2	1.4*	16*	16*	8.7*	LXR ag=1;hcDAF12 ag=10*
COC(=O)[C@]12C[C@H](CC(=O)NCc3ccccc3)C(=O)N(Cc3ccc4c(c3)OCO4)C1=C[C@H](C(C)C)O[C@@H]2C1CC1	-1	0	.	-1	2	.	.
CC(=O)Nc1nnc(SCC(=O)NC2CCCC2)s1	-1	0	0	-1	0	.	.
Cc1cc(N2CCN(C(=O)OC(C)(C)C)C[C@H]2C)ccc1N1CC[C@@H](O)C1	0	-3	.	-1	-4	.	.
Cc1cc(Cl)c2oc(C(=O)N(C)C3CCOC3)c(C)c2c1 (stereo unspecified)	0	6.6*	2	0	4	7.5*	2
Cc1cccc2cn[nH]c12	2	0	0	-1	4	.	.
CCOC(=O)c1cnc2c(-c3ccccc3)cnn2c1N	4	5.6*	4	0	12*	17*	12*
O=C(COc1ccc2ccccc2c1Br)Nc1cccnc1	-1	5.1*	0	-1	2	4.2*	2
COc1cc(NC(=O)CCCN2C(=O)NC(C)(C)C2=O)cc(OC)c1	0	4.8*	1	-1	-3	2	0
Cn1c(NCc2ccccc2Cl)nc2ccccc21	2	6.5*	8.2*	-1	9	9.7*	5.9*
COC(=O)c1ccc(NC(=O)C(=O)c2cccn2C)cc1	5	6.9*	-3	0	18*	15*	7.3*
COc1ccc(/C=N/Nc2ncccc2[N+](=O)[O-])c(OC)c1	5	5.0*	-4	0	9	15*	8.9*
O=C(CSc1nnc(NC(=O)c2ccccc2F)s1)NCc1ccc(F)cc1	4	6.8*	2	0	7	9.2*	3.7*
O=C(CNc1ccccc1)N/N=C/c1ccc2c(c1)OCO2	0	0	-1	-1	0	.	.
CCCCc1nnc(NC(=O)Cn2cnc3ccccc3c2=O)s1	0	-1	0	-2	-3	.	.
Cc1ccc(C)c(OCc2cc(C(=O)N3CC[C@@H]4CCCC[C@H]4C3)no2)c1	6.5*	5.5*	1	0	9	2	3.3*
COCC(=O)Nc1nnc(-c2ccc(C(C)(C)C)cc2)s1	10*	4.8*	4	0	19*	14*	7.4*	LXR ag=1;hcDAF12 ag=6.2*
CCOC(=O)Cc1c(C)c2c(C)[nH]nc2oc1=O	-1	5.4*	-1	-1	2	-1	0
COC(=O)[C@H](C(C)C)N(CCCc1cn(CC2CCCCC2)nn1)S(=O)(=O)c1ccc(F)cc1Br	-4	-1	.	-1	-1	.	.
O=C(NCCc1ccccc1)C1=COCCO1	4	7.8*	1	-1	8	8.7*	6.5*
CN(C(=O)c1cccc(NC(=O)Cc2ccc(NC(=O)C3CCN(C(=O)C4CC4)CC3)cc2)c1)C1CCC1	1	5.0*	-2	0	0	2	2
Cc1ccccc1-c1nnc2n1N=C(c1ccc(O)c(O)c1)CS2	-3	5.2*	.	-2	-7	21*	-7
CC(C)CNC(=O)COC(=O)CNC(=O)c1cc(Cl)cc([N+](=O)[O-])c1	-1	0	-1	-1	-1	.	.
O=C(NC1CCCCC1)C(c1ccc(-c2ccccc2)cc1)n1c(=O)c(-c2ccco2)nc2ccccc21 (stereo unspecified)	1	4.8*	.	0	4	-1	-1
Cc1cc(C)cc(C(=O)O/N=C(\N)c2ccc(Br)cc2)c1	2	0	-1	-1	0	.	.
SMILES	hcDAF12 agonist	DAX1 inh-1	DAX1 inh-2	ssDAF12 agonist	hgDAF-12 ag	DAX1 conf	SF1 AF2mut Luc	others
Cc1cccc(C(=O)Nc2sc3c(c2C(=O)O)CCC3)c1	0	-1	-1	-1	-5	.	.
O=C(O)c1ccc(N/N=C/c2ccc(-c3ccccc3)cc2)cc1	7.6*	7.7*	5.5*	1.3*	13*	19*	8.5*	LXR ag=1;hcDAF12 ag=6.2*
COC(=O)C1CCC(=O)N1C(c1ccc(OC)cc1)c1cc(OC)c(OC)c(OC)c1 (stereo unspecified)	0	6.2*	1	-1	-5	20*	-7
Cc1ccc(Nc2nnc(SC3CCOC3=O)s2)cc1 (stereo unspecified)	-2	0	1	-2	2	.	.
O=C(NCCc1ccccc1F)c1cc2ccccn2n1	4	5.0*	.	1	13*	16*	5.2*
CC(=O)c1ccc(NC(=O)CSc2nc(N)c3cc4c(nc3n2)CCCC4)cc1	1	0	-1	-2	4	.	.
CCc1nnc(NC(=O)c2ccc(OC)cc2OC)s1	6.1*	6.8*	0	0	12*	13*	5.7*
COC(=O)[C@]12C[C@H](CC(=O)NCC3CCCCC3)C(=O)N(CCC3=CCCCC3)C1=C[C@H](C1CCCC1)O[C@@H]2C	-2	-2	.	-1	3	.	.
Cc1coc2cc3oc(=O)c(CCC(=O)N[C@@H](CCCNC(N)=O)C(=O)O)c(C)c3cc12	0	0	-1	-1	2	.	.
COc1ccc(C(=O)O/N=C2\C(=O)N(C)c3ccccc32)cc1	1	0	1	0	1	.	.
COC(=O)C1OC1c1cc([N+](=O)[O-])ccc1OC (stereo unspecified)	-1	-1	1	-1	-2	.	.
CC(=O)c1c(C)[nH]c(C(=O)Nc2ccccn2)c1C	2	7.5*	0	0	8	9.1*	6.3*
OC[C@H]1O[C@@H](c2nc(-c3ccc(Br)cc3)no2)C[C@@H]1O	5.8*	4.8*	.	0	12*	6.0*	4.9*
O=C1SC(SC(=Nc2ccccc2)Nc2ccccc2)C(=O)N1c1ccccc1 (stereo unspecified)	3	5.9*	3	0	13*	2	1
O=C(Nc1nccs1)c1csc([C@H]2C[C@H](O)[C@@H](CO)O2)n1	4	4.9*	.	1	10	5.9*	3.0*
